Consider 11 molecules from PubChem BioAssay (NCATS).

Records with an inconclusive call do not appear. A number with no mark means an inactive call. Calls of active or inactive are those of the source. Calls follow the shape of the dose curve; as a rule, active = well fitted curve in the direction sought with a large enough effect; inconclusive = small, poorly fitted or top-dose-only effect, or another doubt; inactive = no such curve, though single readings can be large; an effect the other way counts as inactive or inconclusive.
Potency is read from the fitted curve at half-maximal effect.

Test system in the first test: not listed separately
The test is described as follows: Confirmatory screen GU Rhodamine qHTS for Zika virus inhibitors qHTS (AID 1347157). Also: nearly all actives have a fitted effect of over 70% in size.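 As to activity change, negative = inhibition: plate controls were no-inhibitor wells for no effect and no-enzyme wells for full effect.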 The settings on record: purified enzyme assay, Rhodamine110 substrate fluorescence, 15 min; series mostly up to 65.2 µM; activity change, negative = inhibition: at the top concentration. The procedure, abridged: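 Unlinked NS2B/NS3, 25 nM; Rhod110 peptide, 1.5 microM; compounds, up to 114 microM. Reaction run 15 min at RT in 10 mM Tris-HCl pH 8.0, 0.01% Tween 20; kinetic fluorescence change fitted with a 4-parameter Hill model.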
On the technique in general: Quantitative high-throughput screening tests each substance at several concentrations.
For `O=c1c(O)c(-c2ccc(O)cc2)oc2cc(O)cc(O)c12`, the “activity change, negative = inhibition” value is 10.2%. With `CC1(C)CCC(CN2CCN(c3ccc(C(=O)NS(=O)(=O)c4ccc(NCC5CCOCC5)c([N+](=O)[O-])c4)c(Oc4cnc5[nH]ccc5c4)c3)CC2)=C(c2ccc(Cl)cc2)C1`, the Potency is 1210 nM (active). Regarding `O=C(O)c1c(Cl)c(Cl)c(Cl)c(Cl)c1-c1c2cc(I)c(=O)c(I)c-2oc2c(I)c(O)c(I)cc12`, the “activity change, negative = inhibition” value is 2.22% [at 114 µM].

Another test concerns Zika virus NS2B-NS3 protease (unlinked complex). The experiment in a line: Primary screen GU Rhodamine qHTS for Zika virus inhibitors: Unlinked NS2B-NS3 protease assay (AID 1347159). Also: nearly all actives have a fitted effect of over 60% in size. As to activity change, negative = inhibition: % is scaled to controls: 0 for no effect and ±100 for the full control effect. The settings on record: Recombinant ZIKV NS2B-NS3 protease, Rhodamine110 substrate fluorescence; series mostly up to 107 µM; activity change, negative = inhibition: at the top concentration. The procedure, abridged: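 Noncovalent NS2B hydrophilic domain–NS3 protease domain complex (25 nM) preincubated 15 min at room temperature with compounds (up to 114 microM) in 10 mM Tris-HCl pH 8.0, 0.01% Tween 20; 1.5 microM Rhodamine110 substrate added, fluorescence change over 15 min fitted to Hill equation.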
Regarding `NC(=O)c1ccc2nc(-c3ccc(Oc4ccc(Cl)cc4)cc3)[nH]c2c1`, the “activity change, negative = inhibition” value was 0%.

On to `O=c1[nH]cnc2c1ncn2[C@H]1CC[C@@H](CO)O1`, for which the “activity change, negative = inhibition” value is 4.54%. The same measure, in the same setting: the figure for `C=C1C(=O)[C@@]23C(CC[C@@H]1[C@H]2O)[C@@]12CO[C@]3(O)[C@@H](O)[C@@H]1C(C)(C)CC[C@@H]2O` (some centres not stated) is 0%; for `CS(=O)c1ccc(-c2nc(-c3ccc(F)cc3)c(-c3ccncc3)[nH]2)cc1` (configuration not stated) it is -7.92%; for `COc1ccc2cc(-c3nc(-c4ccc(S(C)=O)cc4)[nH]c3-c3ccncc3)ccc2c1` (configuration not stated) it is -18.3%. As for `CC1CCC(C(=O)N(c2cc(C#CC(C)(C)C)sc2C(=O)O)C2CCC(O)CC2)CC1` (configuration not stated), the Potency is 7940 nM (active). For `CNC1CCC(N(Cc2cccc(-c3ccncc3)c2)C(=O)c2sc3c(F)ccc(F)c3c2Cl)CC1` (configuration not stated), the “activity change, negative = inhibition” value was 92.4%.

For the molecule `NC(=O)c1cccc2[nH]c(-c3ccc([C@H]4CCCN4)cc3F)nc12`, the “activity change, negative = inhibition” value is 8.82%. As to `CC1(C)CCC(CN2CCN(c3ccc(C(=O)NS(=O)(=O)c4ccc(NCC5CCOCC5)c([N+](=O)[O-])c4)c(Oc4cnc5[nH]ccc5c4)c3)CC2)=C(c2ccc(Cl)cc2)C1`, the Potency was 2240 nM (active).
